Records with an inconclusive call do not appear. Activity calls are given as the source filed them. Calls follow the shape of the dose curve; as a rule, active = well fitted curve in the direction sought with a large enough effect; inconclusive = small, poorly fitted or top-dose-only effect, or another doubt; inactive = no such curve, though single readings can be large; an effect the other way counts as inactive or inconclusive.
The molecules below were run against N-terminal Xaa-Pro-Lys N-methyltransferase 1 (Homo sapiens) (UniProt Q9BV86) (assay: qHTS Assay for Inhibitors of N-terminal methyltransferase 1 (NTMT1): LOPAC validation of the NTMT1 SAHH-coupled ThioGlo3 Assay (AID 1347143;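 also: SAH from peptide methylation measured as thiol fluorescence via SAHH coupling and ThioGlo3; nearly all actives have a fitted effect of over 70% in size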; as to activity change, negative = inhibition: % is scaled to controls: 0 for no effect and ±100 for the full control effect)). Conditions: recombinant NTMT1, SAHH-coupled ThioGlo3 fluorescence; series mostly up to 114 µM; activity change, negative = inhibition: at the top concentration.
Outline: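 Recombinant human NTMT1 (125nM) was pre-incubated 1 min at room temperature with compounds over a concentration range, then a mix of 100uM SAM, 10uM SAHH and 15uM ThioGlo3 (concentrations in added reagent) was added. ThioGlo3 fluorescence (ex 340/em 450nm) after 30 min was normalized to the initial reading.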
Potency is read from the fitted curve at half-maximal effect.

Sequence of N-terminal Xaa-Pro-Lys N-methyltransferase 1 (Homo sapiens) (Q9BV86 whole entry, looked up): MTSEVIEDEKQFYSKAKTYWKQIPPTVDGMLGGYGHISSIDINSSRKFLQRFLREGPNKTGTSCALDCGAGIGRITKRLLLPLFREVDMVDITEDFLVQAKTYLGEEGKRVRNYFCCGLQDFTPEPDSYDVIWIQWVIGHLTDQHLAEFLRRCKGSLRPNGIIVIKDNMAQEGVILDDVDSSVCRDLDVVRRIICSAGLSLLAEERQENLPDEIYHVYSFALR

| Structure (SMILES) | activity change, negative = inhibition | Potency |
| --- | --- | --- |
| O=c1[nH]c2cc(C(F)(F)F)ccc2n1-c1cc(C(F)(F)F)ccc1O | -17.8% (inactive) | – |
| O=C(Nc1cccc(C(=O)Nc2ccc(S(=O)(=O)O)c3cc(S(=O)(=O)O)cc(S(=O)(=O)O)c23)c1)Nc1cccc(C(=O)Nc2ccc(S(=O)(=O)O)c3cc(S(=O)(=O)O)cc(S(=O)(=O)O)c23)c1 | -18.6% (inactive) | – |
| COc1cc(SC)ccc1C(=O)N1CCC(Cc2ccccc2)CC1 | -11.8% (inactive) | – |
| O=C1C(SCCO)=C(SCCO)C(=O)c2ccccc21 | 217% (inactive) | – |
| C=CCc1cccc(/C=N/NC(=O)CN2CCN(Cc3ccccc3)CC2)c1O | -15.2% (inactive) | – |
| CC(C)(C=O)Cc1cc(C(C)(C)C)c(O)c(C(C)(C)C)c1 | -6.32% (inactive) | – |
| CC(C)NCC(O)COc1cccc2ccccc12 (centres undefined) | -29.3% (inactive) | – |
| O=C(Nc1ccccc1)c1cc([N+](=O)[O-])ccc1Cl | -23.5% (inactive) | – |
| O=C1NC(=O)c2c1c(-c1ccccc1)cc1[nH]c3ccc(O)cc3c21 | – | 50.1 µM (active) |

The molecules below were run against Furin (Homo sapiens) (UniProt P09958) (assay: Furin counterscreen qHTS for Zika virus inhibitors (AID 1347149; also: nearly all actives have a fitted effect of over 70% in size;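 as to activity change, negative = inhibition: purified recombinant full-length human furin enzyme at 5 nM; fluorescence gain from furin cutting a BOC-RVRR-AMC peptide substrate over 15 min; top concentration of the series differs between compounds; plate controls were no-inhibitor control for no effect and no-enzyme control for full effect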)). Conditions: furin enzymatic counterscreen, fluorogenic substrate; series mostly up to 57.5 µM; activity change, negative = inhibition: at the top concentration.
Outline: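 Fluorogenic cleavage of BOC-RVRR-AMC (2 microM final, Km ~15 µM) was monitored (ex 340, em 450 nm) at 37C after 15 min RT preincubation of 5 nM furin with compounds in HEPES pH 7.0 buffer with CaCl2 and Triton X-100. Percent inhibition was fitted to a 4-parameter Hill curve.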

Sequence of Furin (Homo sapiens) (P09958 whole entry, looked up): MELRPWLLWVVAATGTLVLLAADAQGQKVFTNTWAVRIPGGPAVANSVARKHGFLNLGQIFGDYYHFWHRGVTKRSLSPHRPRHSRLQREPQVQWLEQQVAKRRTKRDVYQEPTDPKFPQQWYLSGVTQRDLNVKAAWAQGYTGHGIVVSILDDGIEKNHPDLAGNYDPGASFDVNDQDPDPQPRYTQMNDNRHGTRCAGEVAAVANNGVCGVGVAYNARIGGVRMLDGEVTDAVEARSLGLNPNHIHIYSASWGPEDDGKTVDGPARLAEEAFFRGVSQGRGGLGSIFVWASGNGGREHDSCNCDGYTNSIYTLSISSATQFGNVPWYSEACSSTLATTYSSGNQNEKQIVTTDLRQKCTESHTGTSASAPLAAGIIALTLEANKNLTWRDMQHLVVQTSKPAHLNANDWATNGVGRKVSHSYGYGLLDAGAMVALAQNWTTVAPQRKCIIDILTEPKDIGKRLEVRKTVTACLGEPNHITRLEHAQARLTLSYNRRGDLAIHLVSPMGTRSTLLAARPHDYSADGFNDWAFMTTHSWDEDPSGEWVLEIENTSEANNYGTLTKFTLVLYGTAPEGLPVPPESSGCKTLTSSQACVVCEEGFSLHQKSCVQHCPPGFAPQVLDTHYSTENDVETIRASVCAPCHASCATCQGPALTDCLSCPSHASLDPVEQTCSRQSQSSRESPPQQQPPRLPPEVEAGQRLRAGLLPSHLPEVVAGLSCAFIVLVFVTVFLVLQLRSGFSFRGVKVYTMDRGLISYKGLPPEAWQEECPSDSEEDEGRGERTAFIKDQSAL

| Structure (SMILES) | Potency | activity change, negative = inhibition |
| --- | --- | --- |
| COc1ccc(Br)cc1S(=O)(=O)NC(=O)/C=C/c1ccccc1Cc1ccc2ccccc2c1 | 27 µM (active) | – |
| CN1CCN(c2cc3c(nn2)Oc2ccccc2N3C)CC1 | 11.8 µM (active) | – |
| Cc1ccccc1CNc1ncnc2c1ncn2C1OC(CO)C(O)C1O (centres undefined) | – | 2.45% (inactive) |
| CC[C@@H](C)[C@H]1O[C@]2(CC[C@H]1C)C[C@@H]1C[C@@H](CC=C(C)[C@@H](O[C@H]3C[C@H](OC)[C@@H](O[C@H]4C[C@H](OC)[C@@H](O)[C@H](C)O4)[C@H](C)O3)[C@@H](C)C=CC=C3CO[C@@H]4[C@H](O)C(C)=C[C@@H](C(=O)O1)[C@]34O)O2 | – | -1.64% (inactive) |
| COC(=O)C1=C(C)NC(C)=C(C(=O)OC)C1c1cccc(NC(=O)NCCCN2CCC(c3cccc(OC)c3)CC2)c1 | 30.3 µM (active) | – |
| C=C[C@@H]1CN2CC[C@@H]1C[C@H]2[C@H](O)c1ccnc2ccc(OC)cc12 | 24.1 µM (active) | – |

These molecules were tested on Zika virus NS2B-NS3 protease (unlinked) (assay: Optimization of GU AMC qHTS for Zika virus inhibitors: Unlinked NS2B-NS3 protease assay (AID 1347151; also: nearly all actives have a fitted effect of over 80% in size;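 as to activity change, negative = inhibition: 0% = no-inhibitor control and -100% = no-enzyme control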)). Conditions: recombinant ZIKV NS2B-NS3 protease, fluorogenic AMC substrate; series mostly up to 52.5 µM; activity change, negative = inhibition: at the top concentration.
Outline: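 Unlinked protease (25 nM final); buffer 10 mM Tris-HCl pH 8.0 + 0.01% Tween 20; AMC substrate; 15 min RT, dark; Δfluorescence normalized to no-inhibitor/no-enzyme controls; 4-parameter Hill fit.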

| Structure (SMILES) | activity change, negative = inhibition | Potency |
| --- | --- | --- |
| NC(=S)c1ccc[n+]([C@@H]2O[C@@H](COP(=O)([O-])OP(=O)(O)OC[C@H]3O[C@@H](n4cnc5c(N)ncnc54)[C@H](OP(=O)(O)O)[C@@H]3O)C(O)C2O)c1 (some centres undefined) | -2.95% (inactive) | – |
| N=c1ccn2c(n1)O[C@H]1[C@H](O)[C@@H](CO)O[C@H]12 | 3.94% (inactive) | – |
| Nc1nc(Cl)nc2c1ncn2[C@@H]1O[C@H](COP(=O)(O)OP(=O)(O)OP(=O)(O)O)[C@@H](O)[C@H]1O | -14.3% (inactive) | – |
| CC(C)(NS(=O)(=O)c1ccc(Oc2ccc(F)cc2)cc1)C(=O)NO | -9.85% (inactive) | – |
| C[N+]1(C)C2CC(OC(=O)[C@H](CO)c3ccccc3)CC1C1OC12 (some centres undefined) | – | inactive |
| COc1ccc(Br)cc1S(=O)(=O)NC(=O)/C=C/c1ccccc1Cc1ccc2ccccc2c1 | – | 5.32 µM (active) |
| NCC1OC(O[C@H]2[C@H](O)[C@@H](OC3C(O)C(N)CC(N)C3OC3OC(CO)C(O)C(O)C3N)O[C@@H]2CO)C(N)C(O)C1O (some centres undefined) | 5.21% (inactive) | – |
| Fc1cccc(/C=N/N=C/c2cccc(F)c2)c1 | -5.48% (inactive) | – |
| Cc1ccccc1CNc1ncnc2c1ncn2C1OC(CO)C(O)C1O (centres undefined) | -5.27% (inactive) | – |
| O=C1/C(=C/c2ccsc2)CC/C1=C\c1cccs1 | -15.3% (inactive) | – |
| COc1cc(SC)ccc1C(=O)N1CCC(Cc2ccccc2)CC1 | -7.62% (inactive) | – |
| NC(N)=NC(=O)c1nc(Cl)c(N2CCCCCC2)nc1N | -15.9% (inactive) | – |
| CCCCCCCCCCCCCCCCCC(=O)OC(CC(=O)O)C[N+](C)(C)C (centres undefined) | -7.43% (inactive) | – |
| COc1ccccc1CN[C@@H]1CCCN[C@@H]1c1ccccc1 | 8.89% (inactive) | – |
| CN1CCc2cc(NC(=O)Nc3cccnc3)ccc21 | -12.8% (inactive) | – |
| Brc1c(Br)c(Br)c2n[nH]nc2c1Br | – | 26.7 µM (active) |
| O=C(c1ccc(Cl)cc1)N1CCN(c2ccc([N+](=O)[O-])c3ncccc23)CC1 | -18.5% (inactive) | – |
| Fc1ccc(C(OCCCc2cnc[nH]2)c2ccc(F)cc2)cc1 | 5.33% (inactive) | – |
| O=[N+]([O-])c1ccc(CNc2nc(NCc3cccc(C(F)(F)F)c3)nc3nc[nH]c23)cc1 | -4.58% (inactive) | – |
| CCN1/C(=C/C(C)=O)Sc2ccc(OC)cc21 | -17.5% (inactive) | – |
| O=C1NC(=O)/C(=C/c2ccc3nccnc3c2)S1 | -8.24% (inactive) | – |
| CCN(CC)c1ncnc2c1ncn2[C@@H]1O[C@H](COP(=O)(O)OP(=O)(O)C(Br)(Br)P(=O)(O)O)[C@@H](O)[C@H]1O | 1.24% (inactive) | – |
| C=CC(C)=C[C@@]1(C)SC(=O)C(C)=C1O | 9.22% (inactive) | – |
| O=C(Nc1ccccc1)c1cc([N+](=O)[O-])ccc1Cl | -8.31% (inactive) | – |
| O=C1NC(=O)c2c1c(-c1ccccc1)cc1[nH]c3ccc(O)cc3c21 | -26.5% (inactive) | – |
| CC1OC1P(=O)(O)O (centres undefined) | -3.1% (inactive) | – |

These molecules were tested on Zika virus NS2B-NS3 protease (linked construct) (assay: Confirmatory screen NINDS AMC qHTS for Zika virus inhibitors (AID 1347152; also: nearly all actives have a fitted effect of over 70% in size;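 as to activity change, negative = inhibition: AMC fluorescence gain from cleaved Bz-Nle-KRR-AMC substrate over 15 min; top concentration of the series differs between compounds; 0% = no-inhibitor control and -100% = no-enzyme control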)). Conditions: Purified linked NS2B-NS3, AMC substrate fluorescence; series mostly up to 56.6 µM; activity change, negative = inhibition: at the top concentration.
Outline: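 Enzyme (1 nM, linked construct) was preincubated with compound for 15 minutes at room temperature in 10 mM Tris-HCl pH 8.0 with 0.01% Tween 20. Bz-Nle-Lys-Arg-Arg-AMC was then added to 10 microM, and AMC fluorescence was recorded immediately and after 15 minutes.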

| Structure (SMILES) | Potency | activity change, negative = inhibition |
| --- | --- | --- |
| COc1ccc(Br)cc1S(=O)(=O)NC(=O)/C=C/c1ccccc1Cc1ccc2ccccc2c1 | 10.8 µM (active) | – |
| CN1CCN(c2cc3c(nn2)Oc2ccccc2N3C)CC1 | 10.5 µM (active) | – |
| COC(=O)C1=C(C)NC(C)=C(C(=O)OC)C1c1cccc(NC(=O)NCCCN2CCC(c3cccc(OC)c3)CC2)c1 | – | 15.1% (inactive) |

What follows are molecules tested on Zika virus NS2B-NS3 protease (assay: Primary screen GU AMC qHTS for Zika virus inhibitors (AID 1347154; also: nearly all actives have a fitted effect of over 70% in size;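 as to activity change, negative = inhibition: 0% = no-inhibitor control and -100% = no-enzyme control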)). Conditions: Zika NS2B-NS3 unlinked protease, AMC fluorogenic substrate; series mostly up to 54.1 µM; activity change, negative = inhibition: at the top concentration.
Outline: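 Unlinked Zika NS2B hydrophilic domain–NS3 protease complex at 25 nM in 10 mM Tris-HCl pH 8.0, 0.01% Tween 20, with an AMC peptide substrate. Fluorescence change (340/450 nm) over 15 min at room temperature, normalized to controls, fitted to 4-parameter Hill.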

| Structure (SMILES) | activity change, negative = inhibition | Potency |
| --- | --- | --- |
| O=c1[nH]c2cc(C(F)(F)F)ccc2n1-c1cc(C(F)(F)F)ccc1O | -11.3% (inactive) | – |
| O=C(Nc1cccc(C(=O)Nc2ccc(S(=O)(=O)O)c3cc(S(=O)(=O)O)cc(S(=O)(=O)O)c23)c1)Nc1cccc(C(=O)Nc2ccc(S(=O)(=O)O)c3cc(S(=O)(=O)O)cc(S(=O)(=O)O)c23)c1 | -20.3% (inactive) | – |
| CN1CCN(c2cc3c(nn2)Oc2ccccc2N3C)CC1 | – | 9.89 µM (active) |
| COc1cc(SC)ccc1C(=O)N1CCC(Cc2ccccc2)CC1 | -4.54% (inactive) | – |
| O=C1C(SCCO)=C(SCCO)C(=O)c2ccccc21 | 13.3% (inactive) | – |
| C=CCc1cccc(/C=N/NC(=O)CN2CCN(Cc3ccccc3)CC2)c1O | 28.5% (inactive) | – |
| CC(C)(C=O)Cc1cc(C(C)(C)C)c(O)c(C(C)(C)C)c1 | -1.71% (inactive) | – |
| CC(C)NCC(O)COc1cccc2ccccc12 (centres undefined) | 15.8% (inactive) | – |
| O=C(Nc1ccccc1)c1cc([N+](=O)[O-])ccc1Cl | – | inactive |
| O=C1NC(=O)c2c1c(-c1ccccc1)cc1[nH]c3ccc(O)cc3c21 | 2.43% (inactive) | – |

Source: PubChem BioAssay (NCATS)
